Results as given in PubChem BioAssay AID818 (SRMLSC, 2007).
Screen size: about 140,000 compounds; about 2,100 (1.5%) were called active. What follows is part of a selection rich in actives, with near analogues and random picks from the rest. Values without a mark were called inactive.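 The calls were made as follows: active = viability at or under a set limit, the compound median less 4 SD (cut at about 6% in these data); inactive = the rest.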

test: primary screen for suppressors of beta-catenin knockout HCT116 cell growth, colon tumor, human (AID 818); conditions: CellTiter-Glo, 60 h, at 10 µM, stronger effect = lower value;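 also: 0% = Hyamine 1622 control at 20 µM and 100% = untreated cell control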

Row | Structure (SMILES) | viability
1 | COc1ccc(-n2c(C)nc3c(cnn3-c3ccccc3)c2=O)cc1 | 29.9%
2 | Cc1cc(N2CCOCC2)nc(-c2ccc(Br)cc2)n1 | 82.4%
3 | CCC(=O)Nc1ccc(C(=O)Nc2ccc3c(c2)C(=O)N(CC2CCCO2)C3=O)cc1 (configuration not stated) | 93.3%
4 | CCN(CC)S(=O)(=O)c1cccc(C(=O)Nc2ccccc2)c1 | 80.8%
5 | CC1(c2ccccc2)CC(C)(C)N(C(=O)c2cc([N+](=O)[O-])cc([N+](=O)[O-])c2)c2ccccc21 (configuration not stated) | 69%
6 | Cc1csc(NC(=O)CN2CCCCCC2)n1 | 93.4%
7 | COc1ccc(OC)c(-c2c(=O)n(OCc3ccccc3Br)c3ccccc3[n+]2[O-])c1 | 74.9%
8 | CC1=C(C)CC(C(=O)NNC(=O)c2csc3c2CCC(C(C)(C)C)C3)C(C(=O)O)C1 (configuration not stated) | 95.9%
9 | CCOc1ccc2nc(Cl)c(C3CC(c4ccccc4)=NN3C(=O)c3cccs3)cc2c1 (configuration not stated) | 1.68% (active)
10 | O=C(O)c1cccc(S(=O)(=O)Nc2ccc(O)cc2Sc2nc3ccccc3s2)c1 | 91.9%
11 | COc1ccc(C(CCNCc2ccccc2F)c2ccc(F)cc2)cc1 (configuration not stated) | 9.17%
12 | CCOc1ccc(Br)cc1S(=O)(=O)Nc1cccc(S(=O)(=O)N(CC)CC)c1 | 96.4%
13 | Cc1cc(C)c2nc3nc(C)cc(C)c3c(N)c2c1 | 1.48% (active)
14 | Cn1c(C(=O)NCCN2CCc3ccccc3C2)cc2c(=O)[nH]c3ccccc3c21 | 87.4%
15 | Cc1ccc(Sc2ccncc2S(N)(=O)=O)cc1 | 87.3%
16 | COc1ccc(OC)c(C2C3=C(N=c4s/c(=C\c5cccc(O)c5)c(=O)n42)c2ccccc2CC3)c1 (configuration not stated) | 3.2% (active)
17 | NC(=O)c1ccccc1N=Cc1ccc2ccccc2c1 | 35.3%
18 | CCSc1nc(C)nc2c1oc1ccccc12 | 95.4%
19 | Cc1ccc(NC(=O)COC(=O)CCc2nc3ccccc3n2-c2ccccc2)c(C)c1 | 79.9%
20 | O=C(Nc1ccc(CSc2ccccc2)cc1)c1ccc(CN2CCOCC2)cc1 | 12.2%
21 | COc1cc(OC)nc(N/N=C(\c2ccccc2)c2ccncc2)n1 | 63.6%
22 | NC(=O)Nc1ccccc1C(=O)NCCc1ccccc1 | 99.7%
